Several values for one entry are separate records, joined by “and”; a condition that tells them apart may be missing. Equal entries are not always repeated. Screen size: about 5,500 compounds; about 2,000 (36%) were called active. Roughly 18% stayed inconclusive and do not appear here. The list shows a part of the results. Unmarked numbers belong to inactive results. Rule as the data show it: active = normalized growth mostly below about 0.91 (no sharp cut-off); inconclusive = no clear call, values can overlap the other calls; inactive = mostly above about 0.92.
Experiment: chemical genetic growth profiling, strain panel (AID 1159580);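 also: tested at 20 µM; growth read once vehicle control cultures reached saturation at 30 °C; 1 = growth at the plate median or of vehicle wells; lower values mean less growth of the strain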
Details: S. cerevisiae deletion strains, growth OD

Q: For `COc1cc(OC)c2c(OC)c(-c3ccc4c(c3)OCO4)c(=O)oc2c1`, which normalized growth (locus YAL013W, strain DEP1, active compounds read low) is on record?
A: 0.982

Q: What about the normalized growth (locus YAL021C, strain ccr4, active compounds read low) of the same compound?
A: 0.968

Q: What about the normalized growth (locus YAL026C, strain drs2, active compounds read low) of the same compound?
A: 0.957

Q: And the normalized growth (locus YAL030W, strain snc1, active compounds read low)?
A: 0.975

Q: What about the normalized growth (locus YBL061C, strain skt5, active compounds read low) of the same compound?
A: 0.955

Q: And the normalized growth (locus YBR009C, strain hhf1, active compounds read low)?
A: 0.934

Q: And the normalized growth (locus YBR021W, strain FUR4, active compounds read low)?
A: 0.975

Q: And the normalized growth (locus YBR023C, strain chs3, active compounds read low)?
A: 0.943

Q: And the normalized growth (locus YBR171W, strain sec66, active compounds read low)?
A: 1

Q: What about the normalized growth (locus YBR229C, strain ROT2, active compounds read low) of the same compound?
A: 0.987

Q: And the normalized growth (locus YBR231C, strain swc5, active compounds read low)?
A: 0.954

Q: What about the normalized growth (locus YBR279W, strain paf1, active compounds read low) of the same compound?
A: 0.969

Q: And the normalized growth (locus YCL011C, strain gbp2, active compounds read low)?
A: 0.966

Q: And the normalized growth (locus YCL016C, strain dcc1, active compounds read low)?
A: 0.969

Q: And the normalized growth (locus YCL029C, strain bik1, active compounds read low)?
A: 0.995

Q: And the normalized growth (locus YCL061C, strain MRC1, active compounds read low)?
A: 0.985

Q: And the normalized growth (locus YCL069W, strain vba3, active compounds read low)?
A: 1.01

Q: What about the normalized growth (locus YCR088W, strain abp1, active compounds read low) of the same compound?
A: 0.988

Q: And the normalized growth (locus YDL005C, strain med2, active compounds read low)?
A: 0.983

Q: What about the normalized growth (locus YDL035C, strain GPR1, active compounds read low) of the same compound?
A: 0.987

Q: What about the normalized growth (locus YDL040C, strain nat1, active compounds read low) of the same compound?
A: 0.971

Q: What about the normalized growth (locus YDL074C, strain BRE1, active compounds read low) of the same compound?
A: 0.93

Q: What about the normalized growth (locus YDL101C, strain DUN1, active compounds read low) of the same compound?
A: 0.982

Q: What about the normalized growth (locus YDL134C, strain PPH21, active compounds read low) of the same compound?
A: 0.986

Q: What about the normalized growth (locus YDL185W, strain tfp1, active compounds read low) of the same compound?
A: 0.996

Q: What about the normalized growth (locus YDL192W, strain arf1, active compounds read low) of the same compound?
A: 0.979

Q: And the normalized growth (locus YDR001C, strain nth1, active compounds read low)?
A: 0.98

Q: What about the normalized growth (locus YDR069C, strain doa4, active compounds read low) of the same compound?
A: 0.982

Q: And the normalized growth (locus YDR101C, strain arx1, active compounds read low)?
A: 0.975

Q: What about the normalized growth (locus YDR137W, strain rgp1, active compounds read low) of the same compound?
A: 0.777 (active)

Q: What about the normalized growth (locus YDR150W, strain NUM1, active compounds read low) of the same compound?
A: 1.01

Q: And the normalized growth (locus YDR159W, strain sac3, active compounds read low)?
A: 0.951

Q: And the normalized growth (locus YDR162C, strain NBP2, active compounds read low)?
A: 0.973

Q: And the normalized growth (locus YDR195W, strain ref2)?
A: 1.05

Q: And the normalized growth (locus YDR297W, strain sur2, active compounds read low)?
A: 0.974

Q: What about the normalized growth (locus YDR318W, strain mcm21, active compounds read low) of the same compound?
A: 0.976

Q: And the normalized growth (locus YDR334W, strain swr1, active compounds read low)?
A: 0.983

Q: What about the normalized growth (locus YDR335W, strain msn5, active compounds read low) of the same compound?
A: 1.01

Q: What about the normalized growth (locus YDR388W, active compounds read low) of the same compound?
A: 0.972

Q: What about the normalized growth (locus YDR392W, strain spt3, active compounds read low) of the same compound?
A: 0.477 (active)

Q: What about the normalized growth (locus YDR502C, strain sam2, active compounds read low) of the same compound?
A: 0.956

Q: And the normalized growth (locus YEL003W, strain gim4, active compounds read low)?
A: 0.971

Q: And the normalized growth (locus YEL037C, strain rad23, active compounds read low)?
A: 0.986

Q: And the normalized growth (locus YEL061C, strain CIN8 (second series), active compounds read low)?
A: 1

Q: And the normalized growth (locus YEL061C, strain CIN8, active compounds read low)?
A: 0.996

Q: And the normalized growth (locus YER015W, strain faa2, active compounds read low)?
A: 0.96

Q: And the normalized growth (locus YER016W, strain bim1, active compounds read low)?
A: 0.974

Q: And the normalized growth (locus YER110C, active compounds read low)?
A: 0.972

Q: And the normalized growth (locus YER111C, strain swi4, active compounds read low)?
A: 1.02

Q: What about the normalized growth (locus YER155C, strain BEM2 (second series), active compounds read low) of the same compound?
A: 0.897

Q: What about the normalized growth (locus YER155C, strain BEM2, active compounds read low) of the same compound?
A: 0.988

Q: What about the normalized growth (locus YER167W, strain BCK2, active compounds read low) of the same compound?
A: 0.99

Q: What about the normalized growth (locus YFR010W, strain ubp6, active compounds read low) of the same compound?
A: 1.01

Q: And the normalized growth (locus YGL078C, strain dbp3, active compounds read low)?
A: 0.99

Q: What about the normalized growth (locus YGL086W, strain mad1, active compounds read low) of the same compound?
A: 0.976

Q: And the normalized growth (locus YGL167C, strain pmr1, active compounds read low)?
A: 0.963

Q: And the normalized growth (locus YGL173C, strain kem1, active compounds read low)?
A: 0.98

Q: And the normalized growth (locus YGL227W, strain vid30, active compounds read low)?
A: 1

Q: And the normalized growth (locus YGL240W, strain doc1, active compounds read low)?
A: 0.941

Q: What about the normalized growth (locus YGL248W, strain PDE1, active compounds read low) of the same compound?
A: 0.985

Q: What about the normalized growth (locus YGL253W, strain hxk2, active compounds read low) of the same compound?
A: 0.936

Q: And the normalized growth (locus YGR078C, strain PAC10, active compounds read low)?
A: 0.962

Q: And the normalized growth (locus YGR135W, strain pre9, active compounds read low)?
A: 0.931

Q: And the normalized growth (locus YGR229C, strain SMI1, active compounds read low)?
A: 0.921

Q: What about the normalized growth (locus YGR252W, strain gcn5, active compounds read low) of the same compound?
A: 0.903

Q: And the normalized growth (locus YHR013C, strain ard1, active compounds read low)?
A: 0.962

Q: What about the normalized growth (locus YHR027C, strain rpn1, active compounds read low) of the same compound?
A: 0.999

Q: What about the normalized growth (locus YHR030C, strain SLT2, active compounds read low) of the same compound?
A: 0.993 and 0.954

Q: What about the normalized growth (locus YHR079C, strain IRE1 (second series), active compounds read low) of the same compound?
A: 0.976

Q: And the normalized growth (locus YHR079C, strain IRE1, active compounds read low)?
A: 0.948

Q: What about the normalized growth (locus YHR094C, strain hxt1, active compounds read low) of the same compound?
A: 0.994

Q: What about the normalized growth (locus YHR129C, strain ARP1, active compounds read low) of the same compound?
A: 0.989

Q: And the normalized growth (locus YHR142W, strain chs7, active compounds read low)?
A: 0.882

Q: And the normalized growth (locus YHR200W, strain rpn10, active compounds read low)?
A: 0.981

Q: And the normalized growth (locus YIL066C, strain RNR3, active compounds read low)?
A: 0.982

Q: And the normalized growth (locus YIL073C, strain SPO22, active compounds read low)?
A: 0.978

Q: And the normalized growth (locus YIL125W, strain kgd1, active compounds read low)?
A: 0.997

Q: And the normalized growth (locus YIR030C, strain dcg1, active compounds read low)?
A: 0.975

Q: And the normalized growth (locus YJL092W, strain hpr5, active compounds read low)?
A: 0.994

Q: And the normalized growth (locus YJL095W, strain BCK1 (second series), active compounds read low)?
A: 0.97

Q: What about the normalized growth (locus YJL095W, strain BCK1, active compounds read low) of the same compound?
A: 0.915 and 0.957

Q: What about the normalized growth (locus YJL115W, strain asf1, active compounds read low) of the same compound?
A: 1

Q: What about the normalized growth (locus YJL129C, strain trk1, active compounds read low) of the same compound?
A: 0.97

Q: And the normalized growth (locus YJL134W, strain LCB3, active compounds read low)?
A: 0.991

Q: And the normalized growth (locus YJL154C, strain vps35, active compounds read low)?
A: 0.993

Q: And the normalized growth (locus YJL164C, strain tpk1, active compounds read low)?
A: 0.946

Q: And the normalized growth (locus YJL166W, strain qcr8, active compounds read low)?
A: 0.931

Q: What about the normalized growth (locus YJL168C, strain set2, active compounds read low) of the same compound?
A: 0.976

Q: What about the normalized growth (locus YJL187C, strain SWE1 (second series), active compounds read low) of the same compound?
A: 0.977

Q: What about the normalized growth (locus YJL187C, strain SWE1, active compounds read low) of the same compound?
A: 0.971

Q: What about the normalized growth (locus YJR043C, strain POL32, active compounds read low) of the same compound?
A: 1.01

Q: And the normalized growth (locus YJR066W, strain TOR1, active compounds read low)?
A: 0.95

From PubChem BioAssay AID1159580 (chemical genetic matrix, 2015)
